# Test results as given in the supplement of paper PMC3334620.
# Over roughly 33,000 sequences, “E-score (-0.5 to 0.5)” has its median near -0.054; the highest 2% begin near 0.39. The list comes from a sample in which the highest values are over-represented; it also holds similar and randomly drawn sequences.
# Target: Ylr278c (UniProt Q05854)
# Assay: PBM E-score (8-mer binding enrichment) (E-score (-0.5 to 0.5)); higher = stronger / more preferred TF binding
# Details: protein concentration: 200 nM; construct: GST-DNA-binding domain
# Method: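 Universal 'all 10-mer' protein binding microarrays (Agilent AMADID 015681) probed with GST-tagged S. cerevisiae TFs (full-length or DBD) made by in vitro transcription/translation (PURExpress), about 100-200 nM. Bound TF was detected with fluorescent anti-GST. Each ungapped 8-mer (which stands for itself and its reverse complement) is scored by the PBM enrichment score (E-score), a modified Wilcoxon-Mann-Whitney statistic from -0.5 to +0.5, computed with the Universal PBM Analysis Suite. Scale: above 0.35 generally sequence-specific binding.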
# Chain of UniProt Q05854 (Q05854 whole entry): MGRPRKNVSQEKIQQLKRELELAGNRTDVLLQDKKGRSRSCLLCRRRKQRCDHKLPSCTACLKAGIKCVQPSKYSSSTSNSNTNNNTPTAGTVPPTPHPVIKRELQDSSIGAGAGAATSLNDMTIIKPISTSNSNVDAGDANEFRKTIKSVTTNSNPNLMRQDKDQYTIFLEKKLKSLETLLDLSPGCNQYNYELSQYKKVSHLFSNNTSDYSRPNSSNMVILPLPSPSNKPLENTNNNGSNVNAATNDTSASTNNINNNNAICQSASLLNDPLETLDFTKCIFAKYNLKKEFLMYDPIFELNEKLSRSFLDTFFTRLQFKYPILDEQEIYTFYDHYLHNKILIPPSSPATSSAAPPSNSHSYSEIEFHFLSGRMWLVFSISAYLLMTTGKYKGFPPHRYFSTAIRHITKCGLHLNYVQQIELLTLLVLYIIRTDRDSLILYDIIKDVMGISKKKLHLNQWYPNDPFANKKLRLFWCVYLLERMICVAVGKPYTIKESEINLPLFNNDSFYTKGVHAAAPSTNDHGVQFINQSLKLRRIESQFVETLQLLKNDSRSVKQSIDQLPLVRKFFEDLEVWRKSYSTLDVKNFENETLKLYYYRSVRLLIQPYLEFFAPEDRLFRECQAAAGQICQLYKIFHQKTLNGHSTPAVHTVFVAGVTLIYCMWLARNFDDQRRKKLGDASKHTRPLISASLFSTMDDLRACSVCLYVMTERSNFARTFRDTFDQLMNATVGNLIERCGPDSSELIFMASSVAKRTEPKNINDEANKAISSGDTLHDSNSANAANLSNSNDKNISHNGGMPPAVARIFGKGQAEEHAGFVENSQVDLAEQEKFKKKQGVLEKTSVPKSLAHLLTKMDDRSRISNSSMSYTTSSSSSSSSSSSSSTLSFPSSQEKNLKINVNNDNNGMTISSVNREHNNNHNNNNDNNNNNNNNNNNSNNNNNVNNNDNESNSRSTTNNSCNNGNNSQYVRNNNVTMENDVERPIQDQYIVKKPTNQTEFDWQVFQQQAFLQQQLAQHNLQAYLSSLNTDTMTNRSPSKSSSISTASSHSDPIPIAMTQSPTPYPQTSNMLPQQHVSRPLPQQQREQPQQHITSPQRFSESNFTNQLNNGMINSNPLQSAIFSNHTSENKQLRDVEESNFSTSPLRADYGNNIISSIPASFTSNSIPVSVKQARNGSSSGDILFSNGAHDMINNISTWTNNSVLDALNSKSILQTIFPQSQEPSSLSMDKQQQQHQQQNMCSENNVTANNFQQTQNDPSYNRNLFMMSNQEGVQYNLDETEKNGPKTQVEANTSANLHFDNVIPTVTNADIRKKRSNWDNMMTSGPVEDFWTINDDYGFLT
row,Sequence,PBM E-score
1,GTAGAAGA,-0.177
2,ATATTCCG,0.43
3,ATCCGGTA,0.294
4,AAGCGAAG,-0.0624
5,GCGCGGAA,0.387
6,AAGGTCCG,0.426
7,CGTTTAAC,-0.174
8,GTCTGCGA,-0.207
9,CTTATCTA,-0.0407
10,ACACCGGT,0.324
11,ACCGGAAG,0.388
12,CTCAGGAG,-0.171
13,AGGAACTA,-0.0554
14,ACGCAGAA,-0.0444
15,CGCCGTAG,0.193
16,GACTTGAC,-0.059
17,CGACCGGC,0.248
18,GGACACAC,0.149
19,TCTCTACA,-0.211
20,CCCGGGAG,0.294
21,TCCTCCAA,-0.245
22,AACTGGCC,0.0711
23,AAACTCCA,0.176
24,ACCCGGCC,0.272
25,CTTCGGCA,0.274

row,Sequence,PBM E-score
1,CGGCGTTC,0.378
2,GGCGCACA,0.145
3,ACCATAGA,0.00619
4,ACCTCGCT,-0.0554
5,TCCACGGA,0.406
6,CCCATGGC,-0.0499
7,AGCCCATG,-0.131
8,CAACTTCC,0.22
9,CGTATTTA,0.0653
10,GTCTCCAA,-0.111
11,AAATATCT,0.00279
12,GCCCCGAA,0.301
13,ATGAGCCC,-0.138
14,ACTAATGC,0.126
15,AGCGAAGG,-0.0577
16,ACGATCCG,0.283
17,CATCCTTC,-0.0925
18,ACTCCAAG,-0.198
19,AGGCCGTA,0.0868
20,ACTTCCGC,0.342
21,ACTCGGAG,0.428
22,AACGGAGA,0.393
23,CAACCGGG,0.215
24,GCGTTCGA,-0.11
25,TCCAAACA,-0.094

row,Sequence,PBM E-score
1,AAGGGAAT,-0.149
2,AGTGCGGA,0.394
3,CACCCCCG,0.145
4,CTGTCCGA,0.335
5,AAACCCCG,0.449
6,GCGCGCAA,0.219
7,CCCGGACA,0.405
8,CGGTTGCC,0.109
9,ACTCCCAC,-0.035
10,AAGCGTCT,-0.176
11,GAAACCTC,0.0208
12,GGACCAAA,0.187
13,CTGGAGTA,-0.0695
14,CTCCGGAC,0.477
15,CCTCCGAG,0.426
16,CCGATTCC,0.393
17,AATGCCGC,0.352
18,GCCGGAGC,0.452
19,ATGTCCCA,-0.0785
20,GATACCTA,-0.0272
21,CAGCGGAA,0.359
22,GTCCGCAA,0.334
23,CCTCCGTC,0.351
24,AGCAGCCA,-0.259
25,GGGGCGTA,0.0266

row,Sequence,PBM E-score
1,CCCGCCGA,0.334
2,ATTCCAAC,-0.176
3,AACCCAGG,-0.176
4,ACCGAACA,0.0403
5,ATCCGAAG,0.301
6,CACGCCGA,0.211
7,ACGGCCCC,-0.034
8,ATGCAGAA,-0.16
9,CTGTCGAA,-0.289
10,GCCACCAA,-0.0527
11,ATTTCGGC,0.275
12,GAAACTCA,-0.0472
13,AGTTGTGG,-0.0534
14,CCGACGCG,0.394
15,GATCTCAC,0.0769
16,GAGCCTCA,-0.171
17,CAGTGGCG,0.0163
18,CGAGACCG,0.233
19,AAGTCCTG,-0.106
20,CCGGACGA,0.406
21,ATAGCTCG,-0.0396
22,CAGGGGGC,-0.125
23,ATTCCGAC,0.451
24,ACGCTCCT,-0.237
25,CCTCAAAG,-0.271

row,Sequence,PBM E-score
1,AATTTCTC,0.121
2,CAGTCGGA,0.357
3,CAATCCGC,0.197
4,AACGGAAT,0.379
5,AGCCGGAC,0.407
6,ATACGGAT,0.256
7,AAGCCCAG,-0.143
8,CGTCCGTC,0.208
9,TAGCCGAA,0.141
10,CTATGCAG,-0.166
11,ATCCGTCA,0.159
12,ACTTCAGA,-0.0177
13,GTCCGCGA,0.313
14,CATTGCTA,-0.0953
15,ATACGGTG,0.0149
16,AGGAGTGA,-0.0619
17,ATGCTCCA,-0.0254
18,CCGGAGTA,0.485
19,CTGAGGGC,-0.251
20,GTGGCAAC,-0.0372
21,CCGGAACC,0.402
22,AAGCCGGT,0.333
23,AACTATCC,0.0243
24,ACGGAGAT,0.465
25,CGGGCGGA,0.405

row,Sequence,PBM E-score
1,AAATGCCG,0.423
2,GGTGCTAC,-0.0466
3,AATACCGG,0.416
4,GGTATCGA,-0.0372
5,TGTTGAAA,-0.0138
6,AATAGATT,-0.0366
7,CCCACCGG,0.41
8,AGGCACTG,-0.178
9,TAATTCCA,-0.0294
10,GTCAGCAA,-0.18
11,CCGGCGGA,0.456
12,CTTCCGCA,0.198
13,GGGAGTTA,0.195
14,CGGAGAGA,0.402
15,ACTCTGTA,-0.175
16,ACGGCGGA,0.37
17,ATTTCCGA,0.446
18,CCTGTGGC,-0.166
19,ATCGGCGA,0.327
20,ATCTCTGG,-0.239
21,CCTGATCG,-0.0211
22,ATCCCGTG,0.212
23,GAATTGCC,0.182
24,AGTGAGGA,-0.255
25,ACAGGGCC,0.0175

row,Sequence,PBM E-score
1,GGTCCAAC,0.00905
2,AGCTCCTA,-0.0358
3,AAACCGGA,0.438
4,GTCCCTAA,-0.0663
5,CCGCTTGC,0.217
6,TGCCGGAA,0.435
7,GACTTTAA,-0.0643
8,GAGCGCGC,0.182
9,AGCGCGGA,0.325
10,AGAAGACC,0.0375
11,AGGAGCAG,-0.00465
12,CTGAGAAG,-0.149
13,CCGGCCGG,0.461
14,GATGGGGC,-0.023
15,CAGCCACC,0.0671
16,TAATCCGA,0.359
17,GCATTGGA,0.0238
18,CCGCCCGG,0.402
19,CCTCCGAC,0.405
20,GCGGAATA,0.396
21,ACCTCCGT,0.383
22,CCCCCCGA,0.083
23,CCCTAGTC,-0.368
24,CCCGCCGG,0.384
25,AGGAGCAC,-0.0853

row,Sequence,PBM E-score
1,ACGACAGA,-0.232
2,TCATTCAA,-0.146
3,CCGGAGTC,0.451
4,GCGCAGCC,0.0388
5,CCGGGAGA,0.362
6,GCAGTTCC,0.169
7,TCCCCGAA,0.357
8,ACCCGGAG,0.46
9,ACGGAACA,0.27
10,CGCCGAAA,0.358
11,GAGGCTTA,-0.0425
12,AATCCGAT,0.421
13,CACCGGAG,0.443
14,CCCGGTAG,0.252
15,ATCGGGGG,0.209
16,AGTGGTGG,-0.158
17,GACTGCGA,0.0431
18,AGGTCCGC,0.333
19,GCGGGATA,0.266
20,ACATCGAG,-0.288
21,CTTTCGTA,-0.173
22,CAAGTTAC,0.0544
23,CCCCGACA,0.301
24,ATCAAGGG,-0.1
25,AGCCCGAC,0.152

row,Sequence,PBM E-score
1,AGACTCCG,0.418
2,AGACACTG,-0.321
3,ACACGGAT,0.199
4,AGCGTGGC,-0.0918
5,CTCTGTTC,-0.0823
6,AGTCGGGA,0.142
7,ATATTCCC,0.277
8,AACCTCAT,-0.143
9,GGGATTAA,0.223
10,ATGCTGCA,-0.178
11,ACGATGCA,-0.0494
12,GAGGAGGA,-0.246
13,ATGCTTCC,-0.0282
14,AGCCGGCA,0.33
15,CGCGGAGA,0.428
16,AACCTTCA,-0.245
17,ATGAAGCC,0.0954
18,ATAGGACA,-0.311
19,CGTGAGTC,-0.141
20,CCGATTCG,0.267
21,GGACTGAC,-0.0427
22,AGTCCGAT,0.458
23,GGCCGGAA,0.422
24,CGGGATTC,0.392
25,ATCTCAAC,-0.00641

row,Sequence,PBM E-score
1,ACCCCCGC,0.266
2,GGCCGAGA,0.272
3,ATGCTCCC,-0.0848
4,CGACTCCA,-0.0167
5,ACGGAGGA,0.383
6,ATGGAGTG,-0.0888
7,AAGGCCGT,0.142
8,AGGACTTC,-0.0413
9,ACTCCGGG,0.481
10,CGGACGGC,0.313
11,AACTGCGA,0.148
12,ACCCGGTG,0.277
13,AACTCCCT,-0.072
14,AGACTCCT,-0.224
15,AGACGCAG,-0.164
16,GTCTACTA,-0.0894
17,ACGTTCCG,0.289
18,CTTTGCCC,-0.139
19,ACTTTGCC,0.0108
20,ACCCCCGA,0.261
21,ATCCGGTC,0.346
22,ATGTCCGA,0.455
23,TATATCCA,-0.171
24,ACAGCAGC,-0.191
25,GAGCCGGC,0.325

row,Sequence,PBM E-score
1,GACTGGAA,-0.161
2,AATTTCCC,0.114
3,GTTCAGGA,-0.0137
4,CGCTCCCG,0.115
5,CCCACGGA,0.359
6,AGTTGCCG,0.171
7,CATCACAG,-0.108
8,AAGGAGCA,-0.0618
9,CAACACTC,0.133
10,ACTCCGCC,0.475
11,AAGTCCGT,0.433
12,CGGACGCC,0.366
13,AAGGTCCA,-0.124
14,GTGGCCCA,-0.196
15,GCGGAGTA,0.449
16,TGGAATAA,-0.0106
17,GAACAGAA,-0.0459
18,AATTCCAT,0.0569
19,AATGAACA,-0.117
20,ACCTTGTC,-0.192
21,CCCTCCGA,0.405
22,GGCCCGCA,0.188
23,AGATCGGC,0.224
24,AGCTCGGA,0.322
25,ATCCCGTA,0.158

row,Sequence,PBM E-score
1,AATTTGGC,-0.131
2,AATTCCGC,0.456
3,CCCGAAAA,0.294
4,ATCCTCCG,0.431
5,GTCTGTTA,-0.13
6,CGTCTCTC,-0.00934
7,CTATCGGA,0.444
8,CTTCCGCC,0.343
9,ACGGAGAA,0.434
10,CGGATCCC,0.402
11,TCTCCTAA,-0.144
12,AGCTCCTC,-0.144
13,CCTAGCTA,-0.246
14,CATCCGCC,0.309
15,TCACCGAA,0.178
16,GATCCGAA,0.33
17,AGTCCTAT,-0.0902
18,CTTCATGC,-0.0885
19,ATCGGACA,0.419
20,TCCCTTAA,-0.263
21,CCTTTGAC,-0.121
22,AGGCCTTC,-0.221
23,ACCTCCGG,0.47
24,CTGAAATC,0.0679
25,AACCTAGG,-0.102

row,Sequence,PBM E-score
1,AGTATCTG,-0.207
2,CAGAATCG,0.00258
3,ATCCGAGG,0.274
4,CTAGATAG,-0.28
5,ACCGGCAA,0.285
6,CCCAACCG,-0.0967
7,CAGCGGAC,0.257
8,CCCCGTCC,0.252
9,AGCCGGAT,0.404
10,ACTCCTAT,-0.0311
11,CTAGGCTA,-0.193
12,GAGTTCAC,0.0107
13,CCTCCAAC,-0.212
14,CGTGCATC,-0.152
15,ATATTCCA,0.0484
16,GTTCGGAA,0.403
17,CCGGACCG,0.426
18,ACTCAAAG,-0.129
19,AAATCTGA,-0.0879
20,ATGCGGAG,0.385
21,ACACCCCC,-0.133
22,CTCGGATA,0.215
23,AAACACCG,0.39
24,ATCTCCAA,-0.0722
25,AATGCCGG,0.421

row,Sequence,PBM E-score
1,CGACTCCG,0.406
2,CAACTCTC,-0.0583
3,CCCTCCGG,0.388
4,TACCCGGA,0.395
5,AAATTCCG,0.471
6,CCGGACGG,0.396
7,CATCACGC,0.0744
8,CATTCGGA,0.339
9,CCCTTTAA,-0.0852
10,GGGAAATA,0.0851
11,GTAAACAA,-0.0542
12,ATGCCGGA,0.456
13,CCGGGATC,0.411
14,AATCTCCC,0.0563
15,CAGAATAG,-0.179
16,CTAGCGGC,0.0333
17,CAATCCGA,0.251
18,AACCGGCA,0.215
19,AAATGCCC,-0.0631
